Experimental data as given in PubChem BioAssay (Tox21).
Records with an inconclusive call do not appear. Active and inactive are the calls of the source. The call rests on the fitted dose curve; in most records, active means well fitted cell-killing curve with a large enough effect in the repeat runs; inconclusive means weak or mixed curves, or effect the other way; inactive means no such curve, though single readings can be large or run the other way.
On the % scale 0 is the no-effect control and ±100 the full control effect.

Assay: qHTS assay for small molecule activators of the heat shock response signaling pathway - cell viability counter screen (AID 743209); further: nearly all actives have a fitted effect of over 50% in size
Conditions: HSE-bla HeLa viability, CellTiter-Glo luminescence, 5 h; series mostly up to 62.6 µM; activity change, negative = cytotoxicity: at the top concentration
Description: U.S. Tox21 Program National Center for Advancing Translational Sciences [NCATS] NIH Chemical Genomics Center [NCGC] U.S. Environmental Protection Agency [EPA] National Institutes of Environmental Health Sciences [NIEHS] National Toxicology Program [NTP] U.S. Food and Drug Administration [FDA] Tox21 Assay Overview: Various chemicals, environmental and physiological stress conditions may lead to the activation of heat shock response/ unfolded protein response (HSR/UPR). There are three heat shock transcription factors (HSFs) (HSF-1, -2, and -4) mediating transcriptional regulation of the human HSR. To identify the compounds that activate HSR signaling, HSE-bla HeLa cell line (Invitrogen, Carlsbad, CA, USA) containing a beta-lactamase reporter gene under the control of the heat shock response elements was used to screen Tox21 10K compound library. The cytotoxicity of the Tox21 compound library against the HSE-bla HeLa cell line was tested in parallel by measuring the cell viability using CellTiter-Glo assay (Promega, Madison, WI) in the same wells.
Tox21 Assay Protocol Summary: The CellSensor HSE-bla HeLa cells (Invitrogen, Carlsbad, CA, USA) were dispensed at 1500 cells/6uL/well into 1536-well black wall/clear bottom plates using a Multidrop combi (Thermo Fisher Scientific, Waltham, MA) dispenser. After the assay plates were incubated at 37 C and 5% CO2 overnight, 23 nL of compounds dissolved in DMSO, positive controls or DMSO only was transferred to the assay plate by a Pintool station (Kalypsys, San Diego, CA). The plates were incubated at 37 C for 5 h. After 1 uL of LiveBLAzerTM B/G FRET substrate was added using a Flying Reagent Dispenser (FRD, Beckman Coulter, Indianapolis, IN, USA), the plates were incubated at room temperature for 2.5 h, and fluorescence intensity was measured by an Envision plate reader (PerkinElmer, Shelton, CT). For cell viability readout that measures cytotoxicity, 3 ul/well of CellTiter-Glo reagent was added into the assay plates using a FRD. After 30 min incubation at room temperature, the luminescence intensity in the plates was measured using a ViewLux (PerkinElmer) plate reader.
In the case of `NC(=O)NO`, the outcome is reported as “inactive”.
In the case of `NC(=O)OCC(COC(N)=O)c1ccccc1`, the “activity change, negative = cytotoxicity” value is reported as -2.41% (inactive).
In the case of `CCN1CCCC1=O`, the outcome is reported as “inactive”.
In the case of `O=C(O)Cc1cccc2ccccc12`, the outcome is reported as “inactive”.
With `CC(C)Cc1ccc(C(C)C(=O)O)cc1` (stereo not given) the outcome was “inactive”.
For `COCC(C)N` (stereo not given), the outcome was “inactive”.
In the case of `CCCCOC(=O)CCCCCCCCC(=O)OCCCC`, the outcome is reported as “inactive”.
In the case of `C[C@]12C[C@H](O)[C@H]3[C@@H](CCC4=CC(=O)CC[C@@]43C)[C@@H]1CC[C@@H]2C(=O)CO`, the outcome is reported as “inactive”.
With `CC1=NN(c2ccccc2)C(=O)C1` the outcome was “inactive”.
With `CN(C)C=O` the outcome was “inactive”.
For `N[C@@H](Cc1c[nH]c2ccccc12)C(=O)O`, the outcome was “inactive”.
In the case of `C=C(C)C(N)=O`, the outcome is reported as “inactive”.
In the case of `C[C@]12CC[C@@H]3c4ccc(O)cc4CC[C@H]3[C@@H]1CCC2=O`, the “activity change, negative = cytotoxicity” value is reported as -0.657% (inactive).
For `CN(C)Cc1cc(CN(C)C)c(O)c(CN(C)C)c1`, the outcome was “inactive”.
For `O=C(O)CCCCC1CCSS1` (stereo not given), the outcome was “inactive”.
With `COc1ccc(O)cc1` the outcome was “inactive”.
For `CCCCCCCC(=O)OCC(O)CO` (stereo not given), the “activity change, negative = cytotoxicity” value was 2% (inactive).
In the case of `Cc1cccc(Nc2cc(Cl)nc(SCC(=O)O)n2)c1C`, the outcome is reported as “inactive”.
With `C[C@]12C=CC(=O)C=C1CC[C@@H]1[C@@H]2C(=O)C[C@@]2(C)[C@H]1CC[C@]2(O)C(=O)CO` the outcome was “inactive”.
With `C/C=C/c1ccc(O)c(OC)c1` the outcome was “inactive”.
With `O=[N+]([O-])c1ccc(O)cc1` the outcome was “inactive”.
In the case of `C=C(C)OC(C)=O`, the outcome is reported as “inactive”.
For `COc1cc(O)c(C(=O)c2ccccc2)cc1S(=O)(=O)O`, the outcome was “inactive”.
With `Nc1ccc(N=Nc2ccccc2)c(N)n1` the outcome was “inactive”.
In the case of `CC(C)=CCC/C(C)=C/CO`, the outcome is reported as “inactive”.
For `CCOCCO`, the outcome was “inactive”.
With `O=c1cc[nH]c(=O)[nH]1` the outcome was “inactive”.
With `CC(C)CC(C)CC(O)CC(C)C` (stereo not given) the outcome was “inactive”.
In the case of `CC(=O)OC/C=C(C)/C=C/C=C(C)/C=C/C1=C(C)CCCC1(C)C`, the outcome is reported as “inactive”.
For `CCCCCCCCOc1ccc(C(=O)c2ccccc2)c(O)c1`, the outcome was “inactive”.
With `COc1cc(C=O)ccc1O` the outcome was “inactive”.
For `CCc1cc(C(N)=S)ccn1`, the outcome was “inactive”.
With `COC(=O)C1CCC(C(=O)OC)CC1` (stereo not given) the outcome was “inactive”.
With `C1CNCCN1` the outcome was “inactive”.
With `OC[C@@H](O)[C@@H](O)[C@H](O)[C@H](O)CO` the outcome was “inactive”.
For `C#C[C@]1(O)CC[C@H]2[C@@H]3CCC4=CC(=O)CC[C@@H]4[C@H]3CC[C@@]21CC`, the outcome was “inactive”.
For `O=C1OC(c2ccc(O)cc2)(c2ccc(O)cc2)c2ccccc21`, the outcome was “inactive”.
In the case of `O=c1c(-c2ccc(O)cc2)coc2cc(O)cc(O)c12`, the outcome is reported as “inactive”.
In the case of `CCOC(=O)C(C)(C)Oc1ccc(Cl)cc1`, the outcome is reported as “inactive”.
With `NC(=O)c1ccc([N+](=O)[O-])cc1Cl` the outcome was “inactive”.
